Assay results: PubChem BioAssay (EPA / NIEHS)
Records with an inconclusive call do not appear. Active and inactive are the calls of the source. How the source made its calls, unless noted: active means hit-call score of the fitted dose curve at least 0.9, where 1 is the maximum; inactive means score below 0.9.

Tests used:
[1] = biological target: Estrogen-related receptor gamma (Homo sapiens) (UniProt P62508); test: ATG_ERRg_TRANS: Attagene TRANS-FACTORIAL HepG2 Assay for human Estrogen-Related Receptor gamma (ERRg) (AID 2282977; active means hit-call score of the fitted dose curve at least 0.9, where 1 is the maximum;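 further: hits increase reporter signal over DMSO so potencies reflect activators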); details: HepG2 Attagene TRANS reporter, ERRg transactivation
Method in brief: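 Exogenous NR-Gal4 chimera activity was assessed in HepG2 cells bearing transfected GAL4-UAS reporters. After 24 h dosing, total RNA underwent RT-PCR, fluorescent primer extension and HpaI digestion before capillary electrophoresis, with gain of signal scored against DMSO.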

[2] = biological target: Hepatocyte nuclear factor 4-alpha (Homo sapiens) (UniProt P41235); test: ATG_HNF4a_TRANS: Attagene TRANS-FACTORIAL HepG2 Assay for human Hepatocyte Nuclear Factor 4 alpha (HNF4a) (AID 2282982; active means hit-call score of the fitted dose curve at least 0.9, where 1 is the maximum); details: HepG2 HNF4a transactivation reporter, mRNA readout
Hepatocyte nuclear factor 4-alpha (Homo sapiens), sequence (P41235 whole entry, looked up, the tested form may be a part): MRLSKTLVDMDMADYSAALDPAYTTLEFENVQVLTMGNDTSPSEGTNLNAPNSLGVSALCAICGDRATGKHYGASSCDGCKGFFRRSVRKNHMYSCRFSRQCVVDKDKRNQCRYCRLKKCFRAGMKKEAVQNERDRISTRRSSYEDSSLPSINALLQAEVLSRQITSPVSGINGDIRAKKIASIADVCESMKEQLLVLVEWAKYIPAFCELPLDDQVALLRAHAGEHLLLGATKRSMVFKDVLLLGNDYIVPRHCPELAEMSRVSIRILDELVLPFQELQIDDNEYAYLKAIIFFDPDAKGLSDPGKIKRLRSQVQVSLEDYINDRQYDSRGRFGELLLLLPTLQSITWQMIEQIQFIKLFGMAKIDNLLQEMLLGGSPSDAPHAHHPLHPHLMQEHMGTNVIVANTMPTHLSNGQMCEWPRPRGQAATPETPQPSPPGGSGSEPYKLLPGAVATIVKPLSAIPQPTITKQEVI
Method in brief: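 Using HepG2 liver cells transfected with GAL4-UAS reporter units, chemical-induced mRNA increases were assessed after 24 hours. Fluorescent RT-PCR fragments were separated by capillary electrophoresis and compared with DMSO negative controls.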

[3] = ATG_M_06_TRANS: Attagene TRANS-FACTORIAL HepG2 Assay for M06 Transcription Factor (Internal Marker) (AID 2282983; active means hit-call score of the fitted dose curve at least 0.9, where 1 is the maximum); details: HepG2 Attagene TRANS M06 internal marker reporter
Method in brief: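 In this multiplexed HepG2 system, compounds are incubated 24 h with cells carrying GAL4-UAS reporter units. Reporter RNA is amplified and resolved by capillary electrophoresis, and induction is scored against DMSO.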

[4] = ATG_M_32_TRANS: Attagene TRANS-FACTORIAL HepG2 Assay for M32 Transcription Factor (Internal Marker) (AID 2282984; active means hit-call score of the fitted dose curve at least 0.9, where 1 is the maximum;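 further: transcript level of a background control reporter unit measured by RT-PCR and capillary electrophoresis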); details: HepG2 Attagene TRANS M32 internal marker reporter
Method in brief: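 Fluorescence-detected mRNA induction, HepG2 liver cells, 24 h after dosing. Multiple GAL4-UAS reporter units introduced by transient transfection; background-control endpoint analysed for gain of signal against DMSO.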

[5] = biological target: Transcriptional activator Myb (Homo sapiens) (UniProt P10242); test: ATG_Myb_CIS: Attagene CIS-FACTORIAL HepG2 Assay for human Myeloblastosis (Myb) Proto-Oncogene Transcription Factor (AID 2282986); details: HepG2 Attagene CIS-FACTORIAL Myb reporter transcription; actives raise or lower the signal
Transcriptional activator Myb (Homo sapiens), sequence (P10242 whole entry, looked up): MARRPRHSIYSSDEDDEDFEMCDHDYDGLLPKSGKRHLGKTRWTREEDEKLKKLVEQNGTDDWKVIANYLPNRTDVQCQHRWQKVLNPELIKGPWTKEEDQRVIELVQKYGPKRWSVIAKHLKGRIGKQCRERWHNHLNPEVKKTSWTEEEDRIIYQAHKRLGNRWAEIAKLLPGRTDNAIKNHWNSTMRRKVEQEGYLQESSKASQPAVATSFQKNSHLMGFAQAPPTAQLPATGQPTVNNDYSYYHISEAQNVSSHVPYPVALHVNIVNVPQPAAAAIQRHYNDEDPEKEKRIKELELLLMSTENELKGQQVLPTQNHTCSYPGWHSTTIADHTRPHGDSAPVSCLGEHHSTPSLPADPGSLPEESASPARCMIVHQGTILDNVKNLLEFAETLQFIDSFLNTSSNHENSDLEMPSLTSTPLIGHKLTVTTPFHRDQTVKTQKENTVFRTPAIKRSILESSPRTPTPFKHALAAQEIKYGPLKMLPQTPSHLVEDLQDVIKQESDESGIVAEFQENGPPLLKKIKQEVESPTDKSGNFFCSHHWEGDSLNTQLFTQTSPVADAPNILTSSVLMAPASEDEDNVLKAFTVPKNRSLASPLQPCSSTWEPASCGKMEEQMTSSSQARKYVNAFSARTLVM
Method in brief: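 Multiplexed cis-reporter system in HepG2: transient transfection, 24 h treatment, mRNA readout by RT-PCR and capillary electrophoresis. Both increases and decreases are scored versus DMSO negative control.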

[6] = biological target: Nuclear respiratory factor 1 (Homo sapiens) (UniProt Q16656); test: ATG_NRF1_CIS: Attagene CIS-FACTORIAL HepG2 Assay for human Nuclear Respiratory Factor 1 (NRF1) Orphan Gene (AID 2282987); details: HepG2 NRF1 cis-element reporter, Attagene multiplex; actives raise or lower the signal
Nuclear respiratory factor 1 (Homo sapiens), sequence (Q16656 whole entry, looked up): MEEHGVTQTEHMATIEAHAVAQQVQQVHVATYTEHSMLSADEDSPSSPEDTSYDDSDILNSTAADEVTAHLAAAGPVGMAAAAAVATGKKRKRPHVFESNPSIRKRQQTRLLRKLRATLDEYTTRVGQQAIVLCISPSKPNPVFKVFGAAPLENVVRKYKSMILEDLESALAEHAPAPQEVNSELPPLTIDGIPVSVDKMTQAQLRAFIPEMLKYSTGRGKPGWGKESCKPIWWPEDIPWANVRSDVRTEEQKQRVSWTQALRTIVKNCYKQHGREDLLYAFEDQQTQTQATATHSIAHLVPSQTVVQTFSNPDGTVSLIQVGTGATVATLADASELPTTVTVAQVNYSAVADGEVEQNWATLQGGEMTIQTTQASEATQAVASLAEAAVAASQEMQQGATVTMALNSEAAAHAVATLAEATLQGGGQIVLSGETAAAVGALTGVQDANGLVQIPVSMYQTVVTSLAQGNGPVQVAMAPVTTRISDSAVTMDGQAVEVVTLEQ
Method in brief: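 Endogenous factor activity was captured via cis-element-driven reporter transcripts in HepG2 cells. Following 24 h chemical treatment, transcripts were quantified by RT-PCR and capillary electrophoresis.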

[7] = biological target: Myc proto-oncogene protein (Homo sapiens) (UniProt P01106); test: ATG_Myc_CIS: Attagene CIS-FACTORIAL HepG2 Assay for human Myelocytomatosis (Myc) Proto-Oncogene Transcription Factor (AID 2282990); details: HepG2, Attagene cis-reporter transcription factor activity; actives raise or lower the signal
Myc proto-oncogene protein (Homo sapiens), sequence (P01106 whole entry, looked up): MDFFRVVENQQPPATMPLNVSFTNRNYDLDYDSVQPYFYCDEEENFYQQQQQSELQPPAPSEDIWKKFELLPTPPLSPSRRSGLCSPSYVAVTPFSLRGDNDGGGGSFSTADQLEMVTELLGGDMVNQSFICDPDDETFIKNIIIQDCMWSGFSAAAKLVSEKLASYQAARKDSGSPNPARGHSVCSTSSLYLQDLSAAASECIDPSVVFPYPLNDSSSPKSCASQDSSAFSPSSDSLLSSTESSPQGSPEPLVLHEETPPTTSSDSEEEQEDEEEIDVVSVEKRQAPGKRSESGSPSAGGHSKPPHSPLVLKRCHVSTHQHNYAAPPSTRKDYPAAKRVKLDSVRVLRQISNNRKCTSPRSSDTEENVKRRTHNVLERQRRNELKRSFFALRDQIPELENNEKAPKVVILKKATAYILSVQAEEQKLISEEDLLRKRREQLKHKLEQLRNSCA
Method in brief: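 Multiplexed cis-reporter transcription in HepG2 cells after 24 h chemical treatment. Reporter mRNA measured by RT-PCR and capillary electrophoresis fluorescence; activity fitted bidirectionally against DMSO control.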

[8] = ATG_NF_kB_CIS: Attagene CIS-FACTORIAL HepG2 Assay for human Nuclear Factor Kappa B (NF-kB) (AID 2282991); details: HepG2 Attagene cis-factorial NF-kB reporter mRNA; actives raise or lower the signal
Method in brief: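 After 24 h compound incubation, transfected HepG2 cells yield total RNA; reporter cDNA is PCR-amplified, end-labelled with 6-FAM, HpaI-digested and analysed on a genetic analyser. Endogenous factor activity, DMSO-referenced bidirectional fit.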

[9] = ATG_NRF2_ARE_CIS: Attagene CIS-FACTORIAL HepG2 Assay for human Nuclear Factor Erythroid 2 Related Factor 2 (NFR2) response to Antioxidant Response Elements (ARE) (AID 2282992); details: HepG2 Attagene ARE/NRF2 reporter, transcription factor activity; actives raise or lower the signal
Method in brief: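 Endogenous transcription factor activity read out as reporter transcript levels (RT-PCR plus capillary electrophoresis, fluorescence) in transiently transfected HepG2 cells. Measured at 24 h after dosing; gain or loss of signal fitted versus DMSO.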

[10] = ATG_Oct_MLP_CIS: Attagene CIS-FACTORIAL HepG2 Assay for human Octamer-Binding Transcription Factor (Oct) (AID 2282993); details: HepG2 Attagene cis-factorial Oct reporter, mRNA; actives raise or lower the signal
Method in brief: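 Using HepG2 cells bearing transfected cis-reporter constructs, mRNA induction was read after 24 h by fluorescent RT-PCR and capillary electrophoresis, with DMSO defining baseline for gain- or loss-of-signal fits.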

[11] = biological target: Glucocorticoid receptor (Homo sapiens) (UniProt P04150); test: ATG_GR_TRANS: Attagene TRANS-FACTORIAL HepG2 Assay for human Glucocorticoid Receptor (GR) (AID 2282978; active means hit-call score of the fitted dose curve at least 0.9, where 1 is the maximum;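 further: activators score as hits since higher reporter transcript over DMSO is fitted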); details: HepG2 Attagene TRANS GR reporter, mRNA transcription
Glucocorticoid receptor (Homo sapiens), sequence (P04150 whole entry, looked up, the tested form may be a part): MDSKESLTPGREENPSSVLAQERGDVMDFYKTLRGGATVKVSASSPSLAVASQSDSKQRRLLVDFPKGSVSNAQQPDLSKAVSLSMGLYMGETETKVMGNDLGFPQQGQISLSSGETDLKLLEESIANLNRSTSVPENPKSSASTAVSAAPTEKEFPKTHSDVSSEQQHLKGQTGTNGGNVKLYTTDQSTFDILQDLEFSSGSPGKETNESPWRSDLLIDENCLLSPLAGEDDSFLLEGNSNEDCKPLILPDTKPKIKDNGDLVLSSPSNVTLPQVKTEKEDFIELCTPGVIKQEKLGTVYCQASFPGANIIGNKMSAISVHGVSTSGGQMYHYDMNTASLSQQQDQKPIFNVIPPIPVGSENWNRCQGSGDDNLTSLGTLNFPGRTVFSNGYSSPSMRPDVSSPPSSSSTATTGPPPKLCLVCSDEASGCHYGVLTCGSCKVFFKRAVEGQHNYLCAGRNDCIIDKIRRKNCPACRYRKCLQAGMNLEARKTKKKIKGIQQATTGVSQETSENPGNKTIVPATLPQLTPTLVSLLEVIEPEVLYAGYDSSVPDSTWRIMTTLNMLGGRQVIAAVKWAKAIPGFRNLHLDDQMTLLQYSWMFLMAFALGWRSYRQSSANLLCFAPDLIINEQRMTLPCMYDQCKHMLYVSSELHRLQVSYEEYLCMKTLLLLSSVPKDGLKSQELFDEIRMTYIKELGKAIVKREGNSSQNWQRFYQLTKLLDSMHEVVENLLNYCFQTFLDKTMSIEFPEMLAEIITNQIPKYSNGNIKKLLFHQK
Method in brief: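 HepG2 transient transfection, multiple reporter units, GAL4-UAS under NR-GAL4 chimera control. 24 h treatment. Reporter mRNA by RT-PCR/CE fluorescence, DMSO as negative control.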

[12] = biological target: Oxysterols receptor LXR-alpha (Homo sapiens) (UniProt Q13133); test: ATG_LXRa_TRANS: Attagene TRANS-FACTORIAL HepG2 Assay for human Liver X Receptor alpha (LXRa) (AID 2282980; active means hit-call score of the fitted dose curve at least 0.9, where 1 is the maximum); details: HepG2 Attagene TRANS reporter, LXRa transactivation
Method in brief: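 HepG2 cells were transiently transfected with multiplexed reporter units driven by chimeric LXRa–GAL4 fusion proteins, then dosed for 24 h. Reporter mRNA was quantified by RT-PCR, fluorescent labelling and capillary electrophoresis; gain of signal fitted against DMSO baseline.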

[13] = biological target: Nuclear receptor subfamily 4 group A member 2 (Homo sapiens) (UniProt P43354); test: ATG_NURR1_TRANS: Attagene TRANS-FACTORIAL HepG2 Assay for human Nuclear Receptor Related Protein 1 (NURR1) (AID 2282985; active means hit-call score of the fitted dose curve at least 0.9, where 1 is the maximum); details: HepG2 Attagene TRANS reporter, mRNA readout
Nuclear receptor subfamily 4 group A member 2 (Homo sapiens), sequence (P43354 whole entry, looked up, the tested form may be a part): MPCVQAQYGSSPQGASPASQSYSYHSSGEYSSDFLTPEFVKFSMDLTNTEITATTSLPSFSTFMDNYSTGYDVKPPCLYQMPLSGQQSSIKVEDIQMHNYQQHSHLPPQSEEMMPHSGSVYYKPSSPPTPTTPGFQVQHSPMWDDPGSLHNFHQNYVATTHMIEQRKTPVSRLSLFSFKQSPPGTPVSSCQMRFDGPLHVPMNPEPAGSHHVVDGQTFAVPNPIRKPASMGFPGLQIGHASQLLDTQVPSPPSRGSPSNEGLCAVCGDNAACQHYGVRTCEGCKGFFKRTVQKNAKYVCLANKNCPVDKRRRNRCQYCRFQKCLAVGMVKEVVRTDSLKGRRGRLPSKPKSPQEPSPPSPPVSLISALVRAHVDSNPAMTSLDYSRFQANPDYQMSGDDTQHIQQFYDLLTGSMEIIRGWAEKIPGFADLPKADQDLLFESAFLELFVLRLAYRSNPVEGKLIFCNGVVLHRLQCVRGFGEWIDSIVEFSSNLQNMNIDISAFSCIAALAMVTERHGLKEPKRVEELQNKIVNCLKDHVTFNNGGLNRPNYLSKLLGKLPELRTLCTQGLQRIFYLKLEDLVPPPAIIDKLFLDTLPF
Method in brief: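 Chimeric NR-Gal4 proteins were expressed in human HepG2 cells bearing GAL4-UAS reporter units, and induced reporter mRNA was quantified 24 h post-dosing by RT-PCR and capillary electrophoresis.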

[14] = ATG_NFI_CIS: Attagene CIS-FACTORIAL HepG2 Assay for human Nuclear Factor I (NFI) (AID 2282989); details: HepG2 cis-regulatory reporter, NFI response element transcription; actives raise or lower the signal
Method in brief: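 Transfected HepG2 liver cells, exposed 24 h, supplied total RNA for oligo(dT) reverse transcription and reporter-specific PCR. Labelled, HpaI-cut fragments were sized by capillary electrophoresis; DMSO set the baseline for bidirectional fitting.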

[15] = biological target: Cellular tumor antigen p53 (Homo sapiens) (UniProt P04637); test: ATG_p53_CIS: Attagene CIS-FACTORIAL HepG2 Assay for human p53 Transcription Factor (AID 2282994); details: HepG2 p53 cis-element reporter, Attagene mRNA; actives raise or lower the signal
Cellular tumor antigen p53 (Homo sapiens), sequence (P04637 whole entry, looked up): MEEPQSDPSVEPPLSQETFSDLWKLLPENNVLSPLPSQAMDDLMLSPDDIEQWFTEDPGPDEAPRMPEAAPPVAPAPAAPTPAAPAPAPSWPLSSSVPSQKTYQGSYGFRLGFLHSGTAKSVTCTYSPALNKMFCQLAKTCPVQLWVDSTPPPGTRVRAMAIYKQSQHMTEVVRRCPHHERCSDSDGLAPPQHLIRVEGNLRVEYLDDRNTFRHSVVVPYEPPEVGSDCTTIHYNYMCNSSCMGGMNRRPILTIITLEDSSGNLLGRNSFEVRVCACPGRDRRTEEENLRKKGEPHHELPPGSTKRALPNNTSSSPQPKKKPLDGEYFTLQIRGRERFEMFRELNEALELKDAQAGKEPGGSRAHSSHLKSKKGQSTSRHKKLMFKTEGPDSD
Method in brief: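 Endogenous p53 activity read in transiently transfected HepG2 from a cis-element-driven reporter transcript after 24 h exposure. RNA reverse-transcribed, PCR-amplified, fluorescently labelled and sized by capillary electrophoresis; gain or loss fitted against DMSO baseline.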

[16] = BSK_3C_TissueFactor: BioMAP Diversity Plus: 3C Assay for Tissue Factor Biomarker Activity (AID 2282997); details: BioMAP 3C HUVEC, tissue factor biomarker readout; actives raise or lower the signal
Method in brief: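 Readout: Tissue Factor ELISA. Cells: human primary umbilical vein endothelium. Time: 24 h after dosing. Analysis: bidirectional fit, DMSO baseline.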

[17] = BSK_3C_uPAR: BioMAP Diversity Plus: 3C Assay for Urokinase-type plasminogen activator receptor (uPAR) Biomarker Activity (AID 2282998); details: BioMAP 3C HUVEC, uPAR biomarker ELISA; actives raise or lower the signal
Method in brief: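 In this endothelial cell-based assay, human umbilical vein primary cells were treated with chemicals and harvested at 24 h. uPAR was quantified using ELISA, with gains or losses fitted relative to DMSO controls.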

[18] = biological target: Oxysterols receptor LXR-beta (Homo sapiens) (UniProt P55055); test: ATG_LXRb_TRANS: Attagene TRANS-FACTORIAL HepG2 Assay for human Liver X Receptor beta (LXRb) (AID 2282981; active means hit-call score of the fitted dose curve at least 0.9, where 1 is the maximum); details: HepG2 Attagene TRANS GAL4-LXRb reporter, mRNA
Oxysterols receptor LXR-beta (Homo sapiens), sequence (P55055 whole entry, looked up, the tested form may be a part): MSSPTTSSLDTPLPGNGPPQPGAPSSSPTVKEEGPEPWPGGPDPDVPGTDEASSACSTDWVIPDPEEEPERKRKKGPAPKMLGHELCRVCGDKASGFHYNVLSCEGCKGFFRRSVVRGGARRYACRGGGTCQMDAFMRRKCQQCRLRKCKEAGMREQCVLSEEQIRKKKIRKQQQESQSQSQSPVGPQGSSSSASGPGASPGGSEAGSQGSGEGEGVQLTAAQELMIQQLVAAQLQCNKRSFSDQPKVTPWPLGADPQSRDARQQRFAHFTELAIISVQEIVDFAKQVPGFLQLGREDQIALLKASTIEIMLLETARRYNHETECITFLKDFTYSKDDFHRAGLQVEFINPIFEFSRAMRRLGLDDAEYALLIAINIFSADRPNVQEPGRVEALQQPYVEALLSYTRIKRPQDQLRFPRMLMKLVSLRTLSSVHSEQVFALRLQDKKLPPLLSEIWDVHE
Method in brief: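 Liver-derived HepG2 cells transfected with Gal4-responsive reporters were dosed for 24 h. Activation was scored as rise in reporter mRNA, by RT-PCR and capillary electrophoresis, above DMSO baseline.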

[19] = biological target: Bile acid receptor (Homo sapiens) (UniProt Q96RI1); test: ATG_FXR_TRANS: Attagene TRANS-FACTORIAL HepG2 Assay for Farnesoid X Receptor (FXR) (AID 2282979; active means hit-call score of the fitted dose curve at least 0.9, where 1 is the maximum;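 further: hits raise reporter mRNA above DMSO so AC50 marks FXR activation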); details: HepG2 Attagene TRANS FXR-GAL4 reporter transcription
Bile acid receptor (Homo sapiens), sequence (Q96RI1 whole entry, looked up, the tested form may be a part): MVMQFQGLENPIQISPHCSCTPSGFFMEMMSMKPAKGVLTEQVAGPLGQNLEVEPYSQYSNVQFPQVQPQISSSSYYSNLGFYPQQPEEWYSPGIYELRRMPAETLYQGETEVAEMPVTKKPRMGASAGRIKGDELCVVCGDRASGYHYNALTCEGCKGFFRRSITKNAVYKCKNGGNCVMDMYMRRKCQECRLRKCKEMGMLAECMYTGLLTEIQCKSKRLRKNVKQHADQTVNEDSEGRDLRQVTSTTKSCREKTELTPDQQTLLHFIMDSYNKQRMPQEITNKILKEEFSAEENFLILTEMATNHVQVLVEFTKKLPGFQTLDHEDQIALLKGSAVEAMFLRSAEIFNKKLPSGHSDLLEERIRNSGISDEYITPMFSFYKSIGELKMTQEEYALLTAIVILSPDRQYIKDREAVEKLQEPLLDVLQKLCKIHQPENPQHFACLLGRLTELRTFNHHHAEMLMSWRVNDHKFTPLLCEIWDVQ
Method in brief: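 HepG2 cells transiently transfected with reporter constructs in which a chimeric FXR-GAL4 protein drives a GAL4-UAS reporter; 24 h compound exposure. Reporter mRNA measured by RT-PCR, FAM labelling, HpaI digestion and capillary electrophoresis; gain-of-signal versus DMSO.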

Measured: AC50

COc1cccc(C=O)c1
inactive: [1] | [2] | [3] | [4] | [5] | [6] | [7] | [8] | [9] | [10]

ClCC(Cl)CCl
not listed: [2] | [6] | [8] | [18] | [19]
inactive: all other assays above

C[C@]12CC[C@H](O)CC1=CC[C@@H]1[C@@H]2CC[C@]2(C)C(=O)CC[C@@H]12
inactive: [11] | [18] | [3] | [4] | [5] | [6] | [7] | [8] | [10]

COc1ccc(OC)c(C=O)c1
not listed: [1] | [3] | [6] | [9] | [16] | [17] | [18] | [19]
inactive: all other assays above

Clc1ccc(C2(Cn3cncn3)CC(Br)CO2)c(Cl)c1 (configuration not stated)
active: [6] 47 µM | [9] 26.9 µM
not listed: [1] | [12] | [16] | [17]
inactive: all other assays above

Clc1ccc(COC(Cn2ccnc2)c2ccc(Cl)cc2Cl)cc1 (configuration not stated)
active: [9] 6.8 µM
not listed: [1] | [2] | [12] | [16] | [17] | [18]
inactive: all other assays above

Nc1ccc(-c2ccc(N)c(Cl)c2)cc1Cl
active: [9] 2.66 µM | [10] 5.49 µM | [17] 6.24 µM
not listed: [1] | [2] | [8] | [12] | [15] | [19]
inactive: all other assays above

N#CCc1ccc(Cl)cc1
not listed: [1] | [2] | [4] | [13] | [16] | [17] | [18] | [19]
inactive: all other assays above

O=C(Cl)c1ccc(Cl)cc1
not listed: [1] | [2] | [13] | [16] | [17]
inactive: all other assays above

CCC(=O)C(CC(C)N(C)C)(c1ccccc1)c1ccccc1 (configuration not stated)
not listed: [1] | [2] | [3] | [8] | [13] | [15]
inactive: all other assays above

CC12CC1(C)C(=O)N(c1cc(Cl)cc(Cl)c1)C2=O (configuration not stated)
not listed: [1] | [14] | [15] | [19]
inactive: all other assays above

CC(=O)C(Cl)C(=O)N(C)C (configuration not stated)
active: [16] 5.13 µM | [17] 30.1 µM
not listed: [1] | [2] | [8] | [9] | [15] | [19]
inactive: all other assays above

O=C(OC1CCCCC1)c1ccccc1C(=O)OC1CCCCC1
active: [16] 7.93 µM | [17] 11.9 µM
not listed: [1] | [2] | [9] | [12] | [18]
inactive: all other assays above

CN(CCCC(=O)c1cccnc1)N=O
not listed: [1] | [13] | [16] | [17] | [18] | [19]
inactive: all other assays above

CCC(C)(C)c1ccc(O)c(C(C)(C)CC)c1
active: [19] 49.5 µM | [12] 9.67 µM | [18] 23.6 µM | [13] 33.4 µM | [9] 11.1 µM | [16] 12 µM | [17] 8.8 µM
not listed: [1] | [2] | [3] | [15]
inactive: all other assays above

COC(=O)c1sccc1S(=O)(=O)NC(=O)Nc1nc(C)nc(OC)n1
not listed: [1] | [2] | [3] | [4] | [6] | [19]
inactive: all other assays above

ClC(Cl)=C(Cl)C(Cl)=C(Cl)Cl
active: [7] 119 µM | [9] 66 µM | [10] 149 µM | [16] 14.6 µM | [17] 32.4 µM
inactive: [11] | [12] | [18] | [3] | [4] | [13] | [5]

CCOP(=S)(OCC)SCSP(=S)(OCC)OCC
active: [12] 7.73 µM | [18] 18.9 µM
not listed: [1] | [4] | [6] | [19]
inactive: all other assays above

CCC1(c2ccc(N)cc2)CCC(=O)NC1=O (configuration not stated)
inactive: [11] | [19] | [2] | [3] | [5] | [6] | [14] | [7] | [10]
